Assay [1] can be described thus: growth inhibition of DIPG glioma cells, dose response, cell-based, SU-DIPG-XVII, MIPE5.0, CellTiter-Glo, qHTS (AID 1347060; cut-off not given, nearly all actives have AC50 up to about 26 µM;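 for AC50: cells exposed to compound for 48 hours before viability readout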). The note with it: SU-DIPG-XVII viability, CellTiter-Glo ATP luminescence. In general terms: Cellular ATP, detected with luciferase, serves as a proxy for viable cell number.
Assay [2] is described as follows: growth inhibition of DIPG glioma cells, dose response, cell-based, SU-DIPG-XIII, MIPE4.0, CellTiter-Glo, qHTS (AID 1347061; cut-off not given, nearly all actives have AC50 up to about 37 µM;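 note: cells exposed to compound for 48 hours before readout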). The conditions noted are these: SU-DIPG-XIII viability, CellTiter-Glo ATP luminescence.
Assay [3] in a line: growth inhibition of DIPG glioma cells, dose response, cell-based, JHH-DIPG-1, MIPE4.0, CellTiter-Glo, qHTS (AID 1347062; cut-off not given, nearly all actives have AC50 up to about 27 µM;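 for AC50: cells exposed to compound for two days before readout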). The conditions noted are these: JHH-DIPG-1 viability, CellTiter-Glo ATP luminescence.
Assay [4] in a line: growth inhibition of DIPG glioma cells, dose response, cell-based, SU-DIPG-XIII, MIPE5.0, CellTiter-Glo, qHTS (AID 1347064; cut-off not given, nearly all actives have AC50 up to about 23 µM;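 for AC50: cells exposed to compound for 48 hours before the viability read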). The note with it: SU-DIPG-XIII viability, CellTiter-Glo ATP luminescence.
Assay [5] is described as follows: viability loss in pontine glioma line – cell-based, SU-DIPG-XXV, MIPE5.0, CellTiter-Glo, qHTS, dose response (AID 1347065; cut-off not given, nearly all actives have AC50 up to about 26 µM;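 note: cells exposed to compound for 48 hours before ATP readout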). The conditions noted are these: CellTiter-Glo ATP luminescence.
Assay [6] in a line: SU-DIPG-VI glioma cell viability, MIPE4.0 library, CellTiter-Glo luminescence, qHTS (AID 1347066; cut-off not given, nearly all actives have AC50 up to about 30 µM;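 note: cells exposed to compound for 48 hours before readout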). The conditions noted are these: CellTiter-Glo ATP luminescence.
A short description of assay [7]: JHH-DIPG-1 glioma cell viability, MIPE5.0 library, CellTiter-Glo luminescence, qHTS (AID 1347067; cut-off not given, nearly all actives have AC50 up to about 26 µM;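 note: cells exposed to compound for 48 hours before readout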). The note with it: JHH-DIPG-1 glioma viability, CellTiter-Glo ATP luminescence.
The nature of assay [8]: SU-DIPG-XXV glioma cell viability, MIPE5.0 library, qHTS (AID 1347068; cut-off not given, nearly all actives have IC50 up to about 30 µM;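 for IC50: cells exposed to compound for 48 hours before viability readout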). (In qHTS, concentration-response curves come from the screen itself.)
Assay [9] can be described thus: sensitizers of A549 cells to miR-34 induction, primary screen, imaging, A549 dox-inducible miR-34, nuclei and caspase counts (AID 1347080;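 active = compounds whose cell count with miR-34 switched on is under 0.7 times the count with it off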). The note with it: A549 miR-34 inducible, Hoechst nuclei count, 48 h.
The nature of assay [10]: modifiers of HSF1 nuclear foci, imaging, Selleck Cancer Library (AID 1347162; in the data active = plate-normalised HSF1 focus index below about 0.46). The note with it: human cells, at 10 µM; SSMD: measured here: HSF1 foci SSMD mean; cell count: measured here: cell number; plate-normalised HSF1 focus index: stronger effect = lower value.
Assay [11] can be described thus: survival rescue of mitochondrial mutant cells in low glucose, primary screen, MELAS cybrids, Rieske KO mouse fibroblasts, CellTiter-Glo (AID 1508586;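 active = mean z-score across replicates of 1.96 or higher in either the MELAS or the Rieske mutant cell line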;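 note: z relative to plate mean and SD of compound and empty wells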).
Assay [12] is described as follows: ovarian cancer cell viability with rucaparib, profiling panel, oncology-focused library, rucaparib conditional (AID 1508598). The conditions noted are these: patient-derived ovarian cancer cells, CellTiter-Glo viability, 144 h, stronger effect = lower value.
Assay [13] can be described thus: growth inhibition of DIPG glioma cells, dose response, cell-based, SU-DIPG-IV, MIPE4.0, CellTiter-Glo, qHTS (AID 1347063; cut-off not given, nearly all actives have AC50 up to about 30 µM;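 note: compound exposure lasted 48 hours before the viability readout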). The note with it: SU-DIPG-IV viability, CellTiter-Glo ATP luminescence.

Structures are written as SMILES. Records with an inconclusive call do not appear. The source made the active and inactive calls.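 Rule for the calls, unless noted: active = normalized viability below 100% at a tested concentration; inactive = the rest.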

Five molecules from PubChem BioAssay can be followed below.

What is called AC50 is the concentration at which the activity in the assay is half-maximal. One may read the viability as a read-out of living cells in per cent, often relative to untreated cells. A word on the IC50: it is the concentration that inhibits the measured activity by half.

As for `C[C@@H]1C(=O)OC2[C@H](O)[C@]34[C@H]5C[C@@H](C(C)(C)C)[C@]36[C@@H](OC(=O)[C@@H]6O)O[C@@]4(C(=O)O5)[C@]21O` (some centres not stated), the result in assay [1], in assay [2], in [3], in [4], in assay [5] and in [6] was inactive. The outcome in assay [7] and in assay [8] was inactive.

As to `Cc1ccc(NC(=O)c2cccc(C(C)(C)C#N)c2)cc1Nc1ccc2ncn(C)c(=O)c2c1`, the AC50 is 2.09 µM (active) in assay [1]; 4.18 µM (active) in assay [2]; 5.9 µM (active) in assay [3]; 1.48 µM (active) in assay [4]; 7.42 µM (active) in [5]; 0.934 µM (active) in [7]. For the same molecule, in assay [6], the result was inactive. For the same molecule, the fold change in assay [9] (stronger effect = lower value, cell number ratio, induced over uninduced) is 0.944 (inactive); in assay [9] (measured here: relative caspase fold change +Dox/-Dox), 1.09. Besides, the cell count in assay [9] (measured here: total cells with miR-34 induction, stronger effect = lower value) worked out at 5830; in assay [9] (measured here: total cells without miR-34 induction), 6180; in [10], 7560. The molecule further returned an SSMD in assay [10] of 3.15. Moreover, in assay [10], the plate-normalised HSF1 focus index was 1.12 (inactive). Moreover, the z-score is 0.493 (inactive) in [11] (MELAS cybrid survival, CellTiter-Glo 48 h, stronger effect = higher value) and -1.35 in assay [11] (Rieske KO mouse fibroblast survival, CellTiter-Glo 72 h). Moreover, the viability in assay [12] (at 0.000305 µM, OCI-C5x cells, with rucaparib 10 µM, 100% = cells with rucaparib alone) was 126% (inactive); in assay [12] (at 0.000305 µM, OCI-C5x cells, without rucaparib), 104% (inactive); in [12] (at 0.000305 µM, OCI-P5x cells, with rucaparib 20 µM, 100% = cells with rucaparib alone), 95.5% (active); in [12] (at 0.000305 µM, OCI-P5x cells, without rucaparib) it was 90.4% (active); in assay [12] (at 0.00122 µM, OCI-C5x cells, with rucaparib 10 µM, 100% = cells with rucaparib alone), 129% (inactive); in assay [12] (at 0.00122 µM, OCI-C5x cells, without rucaparib), 115% (inactive). The viability in assay [12] (at 0.00122 µM, OCI-P5x cells, with rucaparib 20 µM, 100% = cells with rucaparib alone) is 107% (inactive); in [12] (at 0.00122 µM, OCI-P5x cells, without rucaparib), 95.5% (active); in assay [12] (at 0.00488 µM, OCI-C5x cells, with rucaparib 10 µM, 100% = cells with rucaparib alone), 128% (inactive); in assay [12] (at 0.00488 µM, OCI-C5x cells, without rucaparib), 109% (inactive); in [12] (at 0.00488 µM, OCI-P5x cells, with rucaparib 20 µM, 100% = cells with rucaparib alone) it was 107% (inactive); in assay [12] (at 0.00488 µM, OCI-P5x cells, without rucaparib) it was 99.1% (active). The viability in assay [12] (at 0.0195 µM, OCI-C5x cells, with rucaparib 10 µM, 100% = cells with rucaparib alone) is 116% (inactive); in [12] (at 0.0195 µM, OCI-C5x cells, without rucaparib), 124% (inactive); in assay [12] (at 0.0195 µM, OCI-P5x cells, with rucaparib 20 µM, 100% = cells with rucaparib alone), 109% (inactive); in [12] (at 0.0195 µM, OCI-P5x cells, without rucaparib) it was 95% (active); in assay [12] (at 0.0781 µM, OCI-C5x cells, with rucaparib 10 µM, 100% = cells with rucaparib alone), 115% (inactive); in [12] (at 0.0781 µM, OCI-C5x cells, without rucaparib), 121% (inactive). Also, the viability in assay [12] (at 0.0781 µM, OCI-P5x cells, with rucaparib 20 µM, 100% = cells with rucaparib alone) was 84.1% (active); in assay [12] (at 0.0781 µM, OCI-P5x cells, without rucaparib), 82.8% (active); in assay [12] (at 0.313 µM, OCI-C5x cells, with rucaparib 10 µM, 100% = cells with rucaparib alone), 112% (inactive); in assay [12] (at 0.313 µM, OCI-C5x cells, without rucaparib), 125% (inactive); in [12] (at 0.313 µM, OCI-P5x cells, with rucaparib 20 µM, 100% = cells with rucaparib alone), 68.7% (active); in [12] (at 0.313 µM, OCI-P5x cells, without rucaparib), 85.5% (active). Also, the viability in [12] (at 1.25 µM, OCI-C5x cells, with rucaparib 10 µM, 100% = cells with rucaparib alone) is 108% (inactive); in assay [12] (at 1.25 µM, OCI-C5x cells, without rucaparib), 127% (inactive); in [12] (at 1.25 µM, OCI-P5x cells, with rucaparib 20 µM, 100% = cells with rucaparib alone) it was 73.2% (active); in assay [12] (at 1.25 µM, OCI-P5x cells, without rucaparib), 81.8% (active); in assay [12] (at 5 µM, OCI-C5x cells, with rucaparib 10 µM, 100% = cells with rucaparib alone), 127% (inactive); in [12] (at 5 µM, OCI-C5x cells, without rucaparib) it was 140% (inactive). In addition, the viability is 67.4% (active) in assay [12] (at 5 µM, OCI-P5x cells, with rucaparib 20 µM, 100% = cells with rucaparib alone) and 22.1% (active) in assay [12] (at 5 µM, OCI-P5x cells, without rucaparib).

Consider `O=C(O)C1=CC(O)C(O)[C@H](O)C1` (some centres not stated), for which the molecule was called inactive in assay [1], in assay [2], in assay [3], in assay [4], in assay [5] and in [7]. Also, in assay [8], the call was inactive.

On to `CN(C)CC(C)(C)CNc1nn2c(-c3ccccc3)nnc2cc1C1CCC1`, for which the result in assay [1], in assay [2], in assay [4], in assay [5], in [6] and in assay [7] was inactive. Also, the result in assay [8] was inactive. Besides, the AC50 in [3] was 16.6 µM (active).

With `C[N+](C)([O-])CCNc1ccc(NCC[N+](C)(C)[O-])c2c1C(=O)c1c(O)ccc(O)c1C2=O`, the AC50 in [1] is 9.34 µM (active). Moreover, the molecule was called inactive in [2], in assay [3], in [13] and in assay [6]. Also, the IC50 in assay [8] was 0.00132 µM (active).
